In the supplement of paper PMC11018630:
Structures can show the parent of a compound that is named as a salt. ± gives the standard deviation of the averaged measurements.

System: RDEB dermal fibroblasts EB119
Assay: day of extracellular matrix detachment from plate (days); higher = delayed detachment (less fibrotic matrix)
Conditions: compound concentration: 10 uM

N=C(N)NN [Aminoguanidine (hydrochloride)] was tested. Which “day of extracellular matrix detachment from plate” value (“day” for short) did it give?
The value was 26.3 ± 1.1.

With Cc1ccc(-n2nccn2)c(C(=O)N2CCN(c3nc4cc(Cl)ccc4o3)CC[C@H]2C)c1 [Suvorexant (MK-4305)] as the compound, how does the “day” value read?
Its value is 25.

CCN(C)C(=O)Oc1cccc([C@H](C)N(C)C)c1 [Rivastigmine] was tested. Which “day” value did it give?
Its value is 30.3 ± 2.9.
